Active and inactive are the calls of the source. Unless noted, the rule behind the calls is not given here.
Legend:
[1] = anti-His antibody binders, primary screen, artefact control for SMM control protein annotation, biochemical, small-molecule microarray, 635 nm fluorescence (AID 1128); conditions: anti-His Alexa647 antibody binding, higher = more signal;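 note: score merges feature fluorescence with signal-to-noise for each printed compound spot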
[2] = test system: Human papillomavirus type 1a E7 protein (residues 1-88); assay: HPV1a E7 small-molecule binders, primary screen, biochemical, small-molecule microarray, residues 1-88, 635 nm (AID 1129); conditions: small-molecule microarray binding, fluorescence 635 nm; higher = more signal
[3] = target: Focal adhesion kinase 1 (Homo sapiens) (UniProt Q05397); assay: small-molecule microarray binders of FAK, primary screen, biochemical, 635/667 nm fluorescence, BSA, DTT (AID 1130); conditions: PTK2 binding, 635 nm fluorescence, higher = more signal;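 note: composite of spot emission at 667 nm and signal to noise over triplicate slides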
Chain of Focal adhesion kinase 1 (Homo sapiens) (Q05397 whole entry, looked up): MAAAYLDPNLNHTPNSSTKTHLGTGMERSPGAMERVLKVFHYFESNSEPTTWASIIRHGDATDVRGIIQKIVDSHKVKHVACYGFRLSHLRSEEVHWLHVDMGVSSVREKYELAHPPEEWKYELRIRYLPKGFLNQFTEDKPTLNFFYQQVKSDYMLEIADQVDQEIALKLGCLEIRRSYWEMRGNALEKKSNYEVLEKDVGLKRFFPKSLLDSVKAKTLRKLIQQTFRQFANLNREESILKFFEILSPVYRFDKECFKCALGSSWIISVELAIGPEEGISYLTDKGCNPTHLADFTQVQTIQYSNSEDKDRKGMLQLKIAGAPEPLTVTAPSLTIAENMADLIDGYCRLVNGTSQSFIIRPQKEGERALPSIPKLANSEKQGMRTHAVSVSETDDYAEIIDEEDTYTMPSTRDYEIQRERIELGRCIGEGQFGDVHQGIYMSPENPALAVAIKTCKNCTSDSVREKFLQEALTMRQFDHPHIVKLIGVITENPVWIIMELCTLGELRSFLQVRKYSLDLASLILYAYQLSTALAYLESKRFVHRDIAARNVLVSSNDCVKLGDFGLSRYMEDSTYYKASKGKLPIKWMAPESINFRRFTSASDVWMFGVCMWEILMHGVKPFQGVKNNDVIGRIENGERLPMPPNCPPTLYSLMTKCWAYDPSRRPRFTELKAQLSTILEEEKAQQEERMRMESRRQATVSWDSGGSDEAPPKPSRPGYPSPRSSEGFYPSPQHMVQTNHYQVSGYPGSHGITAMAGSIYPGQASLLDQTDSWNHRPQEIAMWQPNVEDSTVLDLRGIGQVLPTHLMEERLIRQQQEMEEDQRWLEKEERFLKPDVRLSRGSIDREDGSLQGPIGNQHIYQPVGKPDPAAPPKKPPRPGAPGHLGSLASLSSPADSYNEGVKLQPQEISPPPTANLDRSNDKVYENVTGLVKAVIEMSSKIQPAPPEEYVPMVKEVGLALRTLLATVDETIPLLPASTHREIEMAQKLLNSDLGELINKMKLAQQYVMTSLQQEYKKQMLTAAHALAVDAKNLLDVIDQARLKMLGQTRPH

[4] = test system: Fibrinogen (Alexa647-labelled); assay: fibrinogen binders on compound microarrays, profiling panel, artefact control for SMM control-protein annotation, biochemical, small-molecule microarray, 635/667 nm fluorescence (AID 1131); conditions: fibrinogen-A647 binding fluorescence, higher = more signal;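 note: z-score merges 667 nm fluorescence with per-spot signal-to-noise over triplicate slides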
[5] = target: Follistatin (Homo sapiens) (UniProt P19883); assay: follistatin binders on small-molecule microarrays, primary screen, biochemical, small-molecule microarray, 635/667 nm fluorescence (AID 1132); conditions: FST binding, 635 nm fluorescence, higher = more signal
Chain of Follistatin (Homo sapiens) (P19883 whole entry, looked up): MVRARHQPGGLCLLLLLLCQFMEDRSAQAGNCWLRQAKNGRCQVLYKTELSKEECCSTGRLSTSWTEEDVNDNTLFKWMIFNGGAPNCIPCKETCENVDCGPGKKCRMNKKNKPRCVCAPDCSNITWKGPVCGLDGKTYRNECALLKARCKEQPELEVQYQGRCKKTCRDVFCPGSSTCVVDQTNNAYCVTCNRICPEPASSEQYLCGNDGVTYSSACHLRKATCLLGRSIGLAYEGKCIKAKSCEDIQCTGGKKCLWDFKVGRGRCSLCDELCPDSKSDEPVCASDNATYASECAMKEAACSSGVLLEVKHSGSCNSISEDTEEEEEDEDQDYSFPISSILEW

[6] = target: Fibroblast growth factor 2 (Homo sapiens) (UniProt P09038); assay: FGF2 binders on small-molecule microarrays, primary screen, biochemical, small-molecule microarray, 635/667 nm fluorescence (AID 1133); conditions: small-molecule microarray binding, FGF2, fluorescence 635/667; higher = more signal
Chain of Fibroblast growth factor 2 (Homo sapiens) (P09038 whole entry, looked up): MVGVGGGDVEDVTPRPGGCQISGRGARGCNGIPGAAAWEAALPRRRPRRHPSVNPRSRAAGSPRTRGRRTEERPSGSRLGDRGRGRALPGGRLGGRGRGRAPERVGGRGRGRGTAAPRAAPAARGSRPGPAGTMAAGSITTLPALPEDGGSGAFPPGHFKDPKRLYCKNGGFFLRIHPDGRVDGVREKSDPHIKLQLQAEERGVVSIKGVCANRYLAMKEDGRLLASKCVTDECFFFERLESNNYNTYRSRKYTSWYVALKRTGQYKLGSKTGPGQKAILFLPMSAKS

[7] = mitochondrial membrane potential change in A549 cells, profiling panel, cell-based, JC-1 fluorescence, basal, 24 h, 100 nL (AID 1138); conditions: higher = more signal;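 note: A549 lung adenocarcinoma cells under basal conditions with no added stimulus; test concentration not given here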
Lefty1 = Lefty1 binders on small-molecule microarrays, primary screen, biochemical, small-molecule microarray, 635/667 nm fluorescence (AID 1139); conditions: small-molecule microarray binding, fluorescence 635/667; higher = more signal
[8] = test system: wheat germ agglutinin (Triticum aestivum), Alexa647-labelled; assay: wheat germ agglutinin binders on compound microarrays, profiling panel, artefact control for SMM control-protein annotation, biochemical, small-molecule microarray, 635/667 nm fluorescence (AID 1140); conditions: WGA-A647 binding, 635 nm fluorescence, higher = more signal;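 note: score merges 667 nm feature emission with signal to noise over triplicate slides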
[9] = target: Luciferin 4-monooxygenase (Photinus pyralis) (UniProt P08659); assay: firefly luciferase enzyme inhibitors, primary screen, biochemical, luminescence, purified enzyme, 2006 set (AID 1141); conditions: SteadyGlo luminescence, 30 min, higher = more signal, called active from +8 up or from −8 down;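 note: cell-free assay with purified firefly luciferase at 100 ng per well in PBS; test concentration not given here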
Chain of Luciferin 4-monooxygenase (Photinus pyralis) (P08659 whole entry, looked up): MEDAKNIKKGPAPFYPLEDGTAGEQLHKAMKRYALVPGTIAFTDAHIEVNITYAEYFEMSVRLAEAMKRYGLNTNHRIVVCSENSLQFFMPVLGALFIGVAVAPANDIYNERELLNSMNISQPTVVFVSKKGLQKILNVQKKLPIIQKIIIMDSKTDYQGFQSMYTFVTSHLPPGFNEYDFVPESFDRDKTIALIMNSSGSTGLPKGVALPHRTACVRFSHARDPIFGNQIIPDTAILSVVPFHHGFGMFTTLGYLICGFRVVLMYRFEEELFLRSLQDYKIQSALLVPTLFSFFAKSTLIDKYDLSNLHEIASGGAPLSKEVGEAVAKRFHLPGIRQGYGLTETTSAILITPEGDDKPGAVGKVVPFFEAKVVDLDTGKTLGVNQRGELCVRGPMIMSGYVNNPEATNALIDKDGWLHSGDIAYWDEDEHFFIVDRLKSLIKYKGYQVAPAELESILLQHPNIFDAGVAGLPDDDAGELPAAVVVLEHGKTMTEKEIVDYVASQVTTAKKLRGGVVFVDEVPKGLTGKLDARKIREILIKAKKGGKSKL

[10] = test system: Wnt5a (protein binding on small-molecule microarray); assay: Wnt5a binders on small-molecule microarray, primary screen, biophysical, 635/667 nm fluorescence (AID 1142); conditions: 635 nm fluorescence, higher = more signal;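 note: fluorescence read at 667 nm with signal to noise per printed feature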
[11] = cell viability in Huh7 cells, primary screen, cytotoxicity control for HCV replication inhibitor project, CellTiter-Glo luminescence, basal, 48 h (AID 1143); conditions: Huh7 HCV replicon, higher = more signal, called active from +8 up or from −8 down;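 note: Huh7 hepatoma cells carrying a hepatitis C replication reporter with no stimulus; test concentration not given here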
[12] = P. aeruginosa biofilm formation inhibitors, primary screen, PAO1 strain, BacTiter-Glo luminescence, LB-PBS (AID 1144); conditions: 12 h, higher = more signal
[13] = CREB reporter modulators without forskolin, primary screen, cell-based, PC12, CRE-LacZ reporter, unstimulated (AID 1145); conditions: no forskolin, luminescence, 4.5 h, higher = more signal, called active from +8 up or from −8 down
[14] = CREB reporter modulators under forskolin, primary screen, cell-based, PC12, CRE-LacZ reporter, forskolin-stimulated (AID 1146); conditions: luminescence, 4.5 h, higher = more signal, called active from +8 up or from −8 down;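 note: PC12 cells with 6xCRE LacZ reporter stimulated by forskolin 10 µM; beta-galactosidase reporter signal reflecting CREB driven transcription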
[15] = target: Streptavidin (Streptomyces avidinii) (UniProt P22629); assay: streptavidin binders on small-molecule microarray, primary screen, artefact control for SMM compound annotation, biophysical, 635/667 nm fluorescence (AID 1147); conditions: streptavidin binding, higher = more signal;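 note: signal reflects streptavidin binding to arrayed compounds as a control protein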
Chain of Streptavidin (Streptomyces avidinii) (P22629 whole entry, looked up): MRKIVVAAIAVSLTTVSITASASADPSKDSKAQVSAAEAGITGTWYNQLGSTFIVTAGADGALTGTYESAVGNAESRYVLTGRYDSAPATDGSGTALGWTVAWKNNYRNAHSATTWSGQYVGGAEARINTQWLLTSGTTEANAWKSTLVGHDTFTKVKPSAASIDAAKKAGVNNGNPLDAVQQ

[16] = small-molecule binders of probe aInhba, primary screen, biochemical, small-molecule microarray, 635/667 nm fluorescence (AID 1148); conditions: higher = more signal;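 note: score merges 667nm spot fluorescence with signal-to-noise for antibody binding to printed compounds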
Torsin-1A (Homo sapiens) [17] = target: Torsin-1A (Homo sapiens) (UniProt O14656); assay: torsin A binders from cell lysate, primary screen, small-molecule microarray, wild-type, 635/667 nm (AID 1149); conditions: COS7 hTOR1A-WT lysate, 635 nm fluorescence, higher = more signal
Chain of Torsin-1A (Homo sapiens) (O14656 whole entry, looked up): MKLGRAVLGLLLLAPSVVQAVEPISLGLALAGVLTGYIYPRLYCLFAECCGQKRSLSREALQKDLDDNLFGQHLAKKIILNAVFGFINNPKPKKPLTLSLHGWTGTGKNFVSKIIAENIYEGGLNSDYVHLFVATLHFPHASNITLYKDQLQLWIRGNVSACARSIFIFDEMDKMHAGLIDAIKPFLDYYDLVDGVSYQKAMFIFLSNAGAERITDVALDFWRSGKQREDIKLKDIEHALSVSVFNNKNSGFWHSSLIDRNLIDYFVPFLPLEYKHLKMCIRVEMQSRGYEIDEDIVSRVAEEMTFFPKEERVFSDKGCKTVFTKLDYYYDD

Torsin-1A (Homo sapiens) [18] = target: Torsin-1A (Homo sapiens) (UniProt O14656); assay: small-molecule binders of mutant TOR1A in lysate, primary screen, cell lysate, small-molecule microarray, COS7 lysate, 635/667 nm fluorescence (AID 1150); conditions: COS7 hTOR1A mutant lysate, 635 nm fluorescence, higher = more signal;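 note: score pools 667 nm emission and signal to noise measuring lysate protein binding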
[19] = test system: Sonic hedgehog protein (Shh); assay: small-molecule binders of Shh protein, primary screen, biochemical, small-molecule microarray, 635/667 nm fluorescence (AID 1151); conditions: small-molecule microarray binding, 635 nm fluorescence; higher = more signal;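 note: Shh protein binding to compounds spotted on small-molecule microarray slides; score combines spot fluorescence intensity with signal-to-noise across triplicate slides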

SMILES | composite z-score [1] | composite z-score [2] | composite z-score [3] | composite z-score [4] | composite z-score [5] | composite z-score [6] | z-score [7] | composite z-score (Lefty1) | composite z-score [8] | z-score [9] | composite z-score [10] | z-score [11] | z-score [12] | z-score [13] | z-score [14] | composite z-score [15] | composite z-score [16] | composite z-score (Torsin-1A (Homo sapiens) [17]) | composite z-score (Torsin-1A (Homo sapiens) [18]) | composite z-score [19]
COCCOC(=O)N1C(=O)[C@@]2(c3cc(C#CC4=CCCCC4)ccc31)[C@H](C(N)=O)[C@H]1C(=O)O[C@H](c3ccccc3)[C@H](c3ccccc3)N1[C@@H]2c1ccc(OCCO)cc1 | 2.26 | 1.21 | 0.797 | 0.938 | 0.371 | 0.925 | -1.65 | 0.517 | 0.773 | -1.8 (inactive) | 0.14 | -4.37 (inactive) | -1.72 (inactive) | -0.195 (inactive) | -0.327 (inactive) | -0.602 | -0.406 | 0.394 | 0.644 | 1.02
C=C(COC)/C(=C/C[C@H](OC(=O)c1ccncc1)c1ccc(OCCO)cc1)c1cnc2ccccc2c1 | 1.96 | 1.2 | 0.111 | 0.967 | 1.38 | 1.02 | -0.0174 | 1.33 | 1.47 | -1.34 (inactive) | 0.638 | -0.593 (inactive) | 0.308 (inactive) | 6.73 (inactive) | -0.073 (inactive) | 1.73 | -0.0087 | 1.27 | 0.953 | 2.11
CC(C)N1C(=O)c2ccccc2[C@](C)(C(=O)NCc2ccccc2)[C@@H]1c1ccc(CO)cc1 | 3.09 | 0.29 | 0.239 | -1.77 | -0.24 | -0.131 | -0.39 | -0.554 | -0.444 | -1.06 (inactive) | -0.111 | -0.139 (inactive) | 0.261 (inactive) | 0.558 (inactive) | -0.074 (inactive) | -0.558 | -0.154 | 1.3 | -0.119 | -0.0391
COc1ccc([C@H]2C[C@H]3C(Br)=C[C@@H]2C(=O)[C@]32CO2)cc1 | 0.613 | -0.751 | 0.298 | -0.325 | 0.6 | 0.194 | 0.271 | 0.0745 | -0.138 | -0.388 (inactive) | -0.0556 | 0.0402 (inactive) | 1.11 (inactive) | 2.85 (inactive) | 0.357 (inactive) | 0.256 | -0.0822 | -0.0733 | -0.12 | 0.311
C=CC[C@]1(C(=O)N2CCCCC2)N=C(c2ccc(OCCCO)cc2)O[C@H]1c1ccccc1 | 2.2 | 1.19 | 0.702 | 0.928 | 1.3 | -0.165 | 1.48 | -0.395 | 0.676 | -0.728 (inactive) | 0.15 | -3.83 (inactive) | 0.351 (inactive) | 2.73 (inactive) | 0.0819 (inactive) | 0.224 | 0.573 | 0.29 | 1.11 | -0.328
CC(C)(C)OC(=O)CC[C@@]1(C(=O)NCCN2CCOCC2)N=C(c2ccc(OCCCO)cc2)O[C@@H]1c1ccccc1N=[N+]=[N-] | 0.22 | 1.2 | 1.21 | 0.554 | 1.18 | -0.156 | 1.26 | -0.0836 | 0.0832 | -9.63 (active) | 0.492 | -1.34 (inactive) | 1.45 (inactive) | 1.55 (inactive) | -0.564 (inactive) | 0.554 | 0.0614 | 1.67 | 1.43 | -0.431
COc1ccc(C(=O)Nc2ccc(CN3C(=O)[C@@]4(O[C@@H](CCn5cc([C@H](O)c6ccccc6)nn5)[C@H]([Si](C)(C)c5ccc(OC)cc5)[C@H]4C)c4ccccc43)cc2)cc1 | 0.848 | -0.024 | -0.103 | 0.579 | 0.836 | -0.019 | 1.83 | 0.526 | 0.376 | -0.753 (inactive) | -0.0152 | -3.46 (inactive) | -0.576 (inactive) | 2.4 (inactive) | -1.04 (inactive) | 0.865 | -0.0405 | 0.253 | 0.163 | 1.51
C=C(/C(=C/C[C@@H](OC(C)=O)c1ccc(OCCO)cc1)c1cnc2ccccc2c1)C(C)C | 0.204 | 0.408 | 0.166 | -0.59 | 1.1 | 0.757 | 1.04 | 0.806 | 0.983 | -1.6 (inactive) | 0.0701 | -1.07 (inactive) | -0.25 (inactive) | 0.681 (inactive) | -0.45 (inactive) | 0.376 | -0.084 | -0.969 | 0.576 | 1.67
COC(=O)C(CC#Cc1ccc2c(c1)[C@]1(C(=O)N2)[C@H](c2ccc(O)cc2)N2[C@H](c3ccccc3)[C@H](c3ccccc3)OC(=O)[C@H]2[C@@H]1C(=O)Nc1nc2ccccc2s1)C(=O)OC | 1.8 | 1.22 | 0.833 | 0.96 | 1.1 | 1.22 | -1.7 | 1.23 | 0.471 | -1.63 (inactive) | 0.695 | -2.01 (inactive) | -1.45 (inactive) | 1.15 (inactive) | -0.5 (inactive) | 0.458 | 0.373 | 1.41 | 1.21 | 1.62

Source: PubChem BioAssay
